Each structure is given as a SMILES string. Out of some 150,000 compounds screened, about 1,000 (0.67%) were called active. No stated cut-off is given here; in the data, active means % elongation below about 90%; inactive means the rest, inconclusive results apart. For the sample, actives were picked, then their nearest neighbours and some compounds at random.

The assay addresses Genome polyprotein (Poliovirus type 1 (strain Mahoney)) (UniProt P03300). As to the kind of experiment: poliovirus RdRp elongation inhibitors, primary screen, biochemical, fluorescence polarization, total intensity (AID 588519). On z-score: compound at 16.7 µg/mL. To be noted: poliovirus polymerase elongation, stronger effect = lower value; for % elongation: compound at 16.7 µg/mL; for z-score: measured here: FP z-score.

Where [1] appears, read: measured here: total intensity read-out.

Chain of Genome polyprotein (Poliovirus type 1 (strain Mahoney)) (P03300 1749-2209 limits assumed): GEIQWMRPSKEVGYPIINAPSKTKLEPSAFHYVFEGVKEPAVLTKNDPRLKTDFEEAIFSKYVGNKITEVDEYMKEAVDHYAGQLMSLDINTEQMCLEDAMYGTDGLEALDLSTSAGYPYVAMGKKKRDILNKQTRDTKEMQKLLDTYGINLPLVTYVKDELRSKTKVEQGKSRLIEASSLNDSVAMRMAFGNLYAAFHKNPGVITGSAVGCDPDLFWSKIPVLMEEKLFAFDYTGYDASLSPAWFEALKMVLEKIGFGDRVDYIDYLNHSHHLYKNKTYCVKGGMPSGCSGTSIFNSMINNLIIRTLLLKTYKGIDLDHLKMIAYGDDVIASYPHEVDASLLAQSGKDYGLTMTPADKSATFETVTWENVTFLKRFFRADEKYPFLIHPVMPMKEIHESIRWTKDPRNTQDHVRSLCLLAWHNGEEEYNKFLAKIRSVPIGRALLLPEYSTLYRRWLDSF

Take `Sc1ccc2ccccc2c1`: the % elongation was 90% (active) and the z-score was -1.5. Under setting [1], the % elongation was determined as 91%.
The matching figures for `COC(=O)COc1ccc(CSc2nc3ccccc3c(=O)n2C)cc1`: 100% (inactive), -0.3 and 95%.
The matching figures for `NC[C@@H]1O[C@H](O[C@@H]2[C@@H](CO)OC(O[C@@H]3[C@@H](O)[C@H](N)C[C@H](N)[C@H]3OC3O[C@H](CN)[C@@H](O)[C@H](O)[C@H]3N)[C@@H]2O)[C@H](N)[C@@H](O)[C@@H]1O` (stereo partly specified): 87% (active), -1.4 and 78%.
For the compound `CC(C)OC(=O)Nc1ccccc1`, the % elongation is 106% (inactive) and the z-score was 0.8. Also, the % elongation under setting [1] worked out at 110%.
Regarding `CCCCCCn1nnc2sc(-c3ccccc3)cc2c1=O`, the % elongation is 121% (inactive) and the z-score amounted to 2.3. Besides, the % elongation under setting [1] came out at 118%.
The matching figures for `CNC(=O)c1sc(NCc2ccccc2OC)nc1C`: 80% (active), -3.1 and 89%.
The matching figures for `CCOC(=O)c1c(NC(=O)c2cc(-n3cnnc3)ccc2Cl)sc2c1CCCC2`: 99% (inactive), -0.5 and 100%.
For `COc1ccccc1CNC(=O)CS(=O)(=O)c1cccc2nsnc12`, the % elongation is 105% (inactive) and the z-score is -0.4. Further, under setting [1], the % elongation was 112%.
In the case of `CN(C)c1ccc(/C=C(\C#N)NC(=O)c2ccccc2)cc1`, the % elongation was 103% (inactive) and the z-score was found to be 0. Further, the % elongation under setting [1] came to 108%.
The matching figures for `CC(NC(=O)Nc1cccnc1)N1C(=O)C2C3C=CC(C3)C2C1=O` (stereo unspecified): 100% (inactive), -0.4 and 103%.
The matching figures for `CC(=O)Nc1ccccc1NC(=O)CN(C)S(=O)(=O)c1ccccc1`: 100% (inactive), 0 and 103%.
For `Cc1cccc(OCCCC(=O)Nc2sc3c(c2C(N)=O)CCC(C)C3)c1` (stereo unspecified), the % elongation was 101% (inactive) and the z-score was -0.6. Also, the % elongation under setting [1] was found to be 102%.
Turning to `NCC1OC(OC2C(N)CC(N)C(O)C2O[C@@H]2O[C@H](CO)[C@H](O)C2O)C(N)C(O)C1O` (stereo partly specified), the % elongation was 99% (inactive) and the z-score is -0.1. Also, the % elongation under setting [1] came out at 103%.
The matching figures for `O=C(O)CCCN1C(=O)/C(=C2\SC(=S)N(CCCC(=O)O)C2=O)SC1=S`: 88% (active), -4.7 and 86%.
The matching figures for `Cc1ccc(-n2c(C)cc(C(=O)CN3CC(C)OC(C)C3)c2C)cc1` (stereo unspecified): 100% (inactive), -0.2 and 99%.
The matching figures for `CSc1ccc(/C=N/NC(N)=S)cc1`: 98% (inactive), -0.7 and 63%.
Consider `COc1ccccc1CNCc1ccc(C(=O)O)s1`, for which the % elongation is 108% (inactive) and the z-score worked out at 0.4. Further, the % elongation under setting [1] stood at 113%.
In the case of `O=C(O)CSc1ccc(S(=O)(=O)N2CCCC2)cn1`, the % elongation is 105% (inactive) and the z-score is 0.2. The % elongation under setting [1] was determined as 99%.
The matching figures for `O=C1Nc2ccccc2C1=Nc1cccc(C(F)(F)F)c1`: 88% (active), -1.2 and 90%.
The matching figures for `CS(=O)(=O)Nc1ccc2c(c1)COC2=O`: 102% (inactive), 0 and 102%.
The matching figures for `Cc1ccc(NC(=O)CC(=O)Nc2ccc(C)cc2)cc1`: 106% (inactive), 0.3 and 102%.
Take `CC(C)(C)c1ccc(C(=O)NCCn2c(N)c(C#N)c3nc4ccccc4nc32)cc1`: the % elongation is 107% (inactive) and the z-score was found to be 0.5. Under setting [1], the % elongation turned out to be 112%.
The matching figures for `O=C(CSc1nnc2ccccn12)c1ccccc1`: 101% (inactive), 0.1 and 103%.
The matching figures for `O=C(COC(=O)c1cccs1)NCc1cccs1`: 100% (inactive), -0.1 and 101%.
The matching figures for `CCOC(=O)c1c(NC(=O)COc2cc(C)ccc2C(C)C)sc(C)c1C`: 89% (active), -2.6 and 88%.
With `Cc1cc(C(=O)COC(=O)c2ccc(S(=O)(=O)NCc3ccco3)cc2)c(C)n1C`, the % elongation is 101% (inactive) and the z-score turned out to be -0.2. In addition, the % elongation under setting [1] stood at 100%.
With `COc1ccc(CN2CNc3c(c(C)nn3-c3ccccc3)C2)cc1`, the % elongation is 100% (inactive) and the z-score was found to be -1. For the same compound, under setting [1], the % elongation was 106%.
Regarding `N#CC(=C1C(=O)c2ccccc2C1=O)c1nc2ccccc2[nH]1`, the % elongation was 80% (active) and the z-score is -2.3. For the same compound, under setting [1], the % elongation was found to be 88%.
The matching figures for `Nc1ccc(N=C2C(=O)Nc3ccccc32)cc1`: 99% (inactive), -0.4 and 100%.
For the compound `Cc1cc(Sc2nnc(C)s2)c2ccccc2n1`, the % elongation was 86% (active) and the z-score is -1.5. Besides, the % elongation under setting [1] amounted to 83%.
The matching figures for `CC1(C)CC(=O)C=C(Nc2sc3c(c2C#N)CCCC3)C1`: 98% (inactive), -1 and 97%.
The matching figures for `Cc1ccccc1CN1CCCN(Cc2ccccc2)S1(=O)=O`: 103% (inactive), 0.1 and 99%.
The matching figures for `COc1ccc(S(=O)(=O)N2CCC(C(=O)N3CCCC3)CC2)cc1OC`: 99% (inactive), -0.6 and 100%.
With `COc1ccc(S(=O)(=O)NCCSc2nnnn2-c2ccccc2)cc1`, the % elongation was 75% (active) and the z-score is -7.9. Also, under setting [1], the % elongation was determined as 73%.
On to `Cc1cccc(OCCOc2ccc(Br)cc2/C=C2\SC(=S)NC2=O)c1`, for which the % elongation was 101% (inactive) and the z-score was -0.2. Moreover, the % elongation under setting [1] was 104%.
The matching figures for `N#Cc1ccc(COC(=O)Cc2noc3ccccc23)cc1`: 109% (inactive), 0.7 and 104%.
Take `Cn1cccc1C(=O)Nc1nccs1`: the % elongation is 111% (inactive) and the z-score was 0.9. Further, under setting [1], the % elongation is 116%.
The matching figures for `CCOCCCNC(=O)c1c(NC(=O)Cc2coc3ccc(C)cc23)sc2c1CCC2`: 116% (inactive), 0.1 and 114%.
The matching figures for `Nn1c(SCC(=O)Nc2ccc(S(=O)(=O)N3CCCC3)cc2)nnc1-c1ccccc1`: 76% (active), -5.5 and 80%.
The matching figures for `COc1ccc(O)c(C(=O)c2cnn(C(=O)c3ccc4c(=O)n5c(nc4c3)CCC5)c2)c1`: 104% (inactive), 0.1 and 108%.
`O=C(CSc1nc2c(c(=O)[nH]1)CN(Cc1ccc3c(c1)OCO3)CC2)Nc1cc(F)ccc1F`: the % elongation was 108% (inactive) and the z-score came to 0. Besides, under setting [1], the % elongation came out at 107%.
Consider `CC(=O)OC[C@H]1O[C@@H](NC(=S)NN)[C@H](OC(C)=O)[C@@H](OC(C)=O)[C@@H]1OC(C)=O`, for which the % elongation was 103% (inactive) and the z-score was found to be 0.3. Moreover, the % elongation under setting [1] turned out to be 96%.
The matching figures for `Cc1nnc2ccc(-c3ccc(NS(=O)(=O)c4ccc5c(c4)OCCO5)cc3)nn12`: 99% (inactive), -1.2 and 102%.
The matching figures for `Cc1[nH]nc2c1C1C(C2)C1(C)C` (stereo unspecified): 76% (active), -7.4 and 105%.
Take `O=C(O)CSc1nnc(-c2ccccc2)n1-c1ccccc1`: the % elongation is 101% (inactive) and the z-score was -0.2. Under setting [1], the % elongation worked out at 102%.
Take `CCn1c(=O)c(=O)n(CC)c2cc(N3CCCCC3)c(NC(=O)c3cccc(F)c3)cc21`: the % elongation was 104% (inactive) and the z-score is -0.3. Under setting [1], the % elongation amounted to 107%.
The matching figures for `CCSc1nnc(NC(=O)/C=C/c2ccc3c(c2)OCCO3)s1`: 85% (active), -3.6 and 91%.

Source of the values: PubChem BioAssay AID588519 (ICCB-Longwood Screening Facility, Harvard Medical School, 2011).
